# Assay results reported in the supplement of paper PMC7411054.
# Where a name gives a salt, the structure may show the parent alone.
# Tests used:
# Settings in all cases: treatment time: 24 h
# A549-ACTB-RAB5A [1] = experiment: lowest phenotypically active concentration; higher = less potent
# Outline: (§1)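 Live-cell features were measured per well and normalised to solvent control wells after fifteen gene-edited A549, HepG2 and WPMY1 reporter lines had been treated for 24 h at 0.3, 1, 3 or 9 µM in four wells each. A condition was deviating when ≥3 of 4 wells sat beyond the 95th percentile of control Euclidean distances. It was reproducible when the median replicate Pearson correlation exceeded the 95th percentile of non-replicates. Phenotypic activity demanded both.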
# A549-CANX-COX4 [2] = experiment: as above
# Outline: as §1
# A549-GM130-SQSTM1 [3] = experiment: as above
# Outline: as §1
# A549-TP53BP1-CLTA [4] = experiment: as above
# Outline: as §1
# A549-TUBA1B-RELA [5] = experiment: as above
# Outline: as §1
# A549-ACTB-RAB5A [6] = experiment: phenotypically active (imaging signature differs from DMSO and reproducible) at any of 0.3-9 uM (binary (1 = active, 0 = inactive)); higher = active
# Outline: as §1
# A549-CANX-COX4 [7] = experiment: as above
# Outline: as §1
# A549-GM130-SQSTM1 [8] = experiment: as above
# Outline: as §1
# A549-TP53BP1-CLTA [9] = experiment: as above
# Outline: as §1
# A549-TUBA1B-RELA [10] = experiment: as above
# Outline: as §1
# HepG2-ACTB-RAB5A = experiment: as above
# Outline: as §1
# HepG2-CANX-COX4 = experiment: as above
# Outline: as §1
# HepG2-GM130-SQSTM1 = experiment: as above
# Outline: as §1
# HepG2-TP53BP1-CLTA = experiment: as above
# Outline: as §1
# HepG2-TUBA1B-RELA = experiment: as above
# Outline: as §1
# WPMY1-ACTB-RAB5A = experiment: as above
# Outline: as §1
# WPMY1-CANX-COX4 = experiment: as above
# Outline: as §1
# WPMY1-GM130-SQSTM1 = experiment: as above
# Outline: as §1
# WPMY1-TP53BP1-CLTA = experiment: as above
# Outline: as §1
# WPMY1-TUBA1B-RELA = experiment: as above
# Outline: as §1
Structure (SMILES),lowest phenotypically active concentration (A549-ACTB-RAB5A [1]) [µM],lowest phenotypically active concentration (A549-CANX-COX4 [2]) [µM],lowest phenotypically active concentration (A549-GM130-SQSTM1 [3]) [µM],lowest phenotypically active concentration (A549-TP53BP1-CLTA [4]) [µM],lowest phenotypically active concentration (A549-TUBA1B-RELA [5]) [µM],phenotypically active (A549-ACTB-RAB5A [6]),phenotypically active (A549-CANX-COX4 [7]),phenotypically active (A549-GM130-SQSTM1 [8]),phenotypically active (A549-TP53BP1-CLTA [9]),phenotypically active (A549-TUBA1B-RELA [10]),phenotypically active (HepG2-ACTB-RAB5A),phenotypically active (HepG2-CANX-COX4),phenotypically active (HepG2-GM130-SQSTM1),phenotypically active (HepG2-TP53BP1-CLTA),phenotypically active (HepG2-TUBA1B-RELA),phenotypically active (WPMY1-ACTB-RAB5A),phenotypically active (WPMY1-CANX-COX4),phenotypically active (WPMY1-GM130-SQSTM1),phenotypically active (WPMY1-TP53BP1-CLTA),phenotypically active (WPMY1-TUBA1B-RELA)
Cc1ccc(NC(=O)CCCCCC(=O)Nc2ccccc2N)cc1,1,3,1,3,3,1 (active),1 (active),1 (active),1 (active),1 (active),1 (active),1 (active),1 (active),1 (active),1 (active),1 (active),1 (active),1 (active),1 (active),1 (active)
C[C@H]1COCCN1c1cc(C2(S(=O)(=O)C3CC3)CC2)nc(-c2ccc(NC(=S)NCCO)cc2)n1,≤ 0.3,≤ 0.3,≤ 0.3,≤ 0.3,≤ 0.3,1 (active),1 (active),1 (active),1 (active),1 (active),1 (active),1 (active),1 (active),1 (active),1 (active),1 (active),1 (active),1 (active),1 (active),1 (active)
CCOC(=O)Nc1cc(-c2ccc(C)c(NS(C)(=O)=O)c2)nn2c(C)nnc12 [Bromosporine],≤ 0.3,1,1,1,1,1 (active),1 (active),1 (active),1 (active),1 (active),1 (active),1 (active),1 (active),1 (active),1 (active),1 (active),1 (active),1 (active),1 (active),1 (active)
COc1c(C)cnc(Cn2cnc3c(Cl)nc(N)nc32)c1C,≤ 0.3,≤ 0.3,≤ 0.3,≤ 0.3,≤ 0.3,1 (active),1 (active),1 (active),1 (active),1 (active),1 (active),1 (active),1 (active),1 (active),1 (active),1 (active),1 (active),1 (active),1 (active),1 (active)
O=C(NCc1cccc(O)c1)Nc1nc(-c2ccncc2)cs1 [RKI 1447 dihydrochloride],≤ 0.3,≤ 0.3,≤ 0.3,≤ 0.3,≤ 0.3,1 (active),1 (active),1 (active),1 (active),1 (active),1 (active),1 (active),1 (active),1 (active),1 (active),1 (active),1 (active),1 (active),1 (active),1 (active)
COc1cc(OC2CCN(C)CC2)ccc1Nc1ncc2c(n1)n(C1CCCC1)c(=O)n2C,3,3,3,3,3,1 (active),1 (active),1 (active),1 (active),1 (active),1 (active),1 (active),1 (active),1 (active),1 (active),1 (active),1 (active),1 (active),1 (active),1 (active)
CCC1=C[C@@H]2CN(C1)Cc1c([nH]c3ccccc13)[C@@](C(=O)OC)(c1cc3c(cc1OC)N(C)[C@H]1[C@@](O)(C(=O)OC)[C@H](OC(C)=O)[C@]4(CC)C=CCN5CC[C@]31[C@@H]54)C2 [vinorelbine],≤ 0.3,≤ 0.3,≤ 0.3,≤ 0.3,≤ 0.3,1 (active),1 (active),1 (active),1 (active),1 (active),1 (active),1 (active),1 (active),1 (active),1 (active),1 (active),1 (active),1 (active),1 (active),1 (active)
Nc1nc(S)c2[nH]cnc2n1 [thioguanine],3,9,9,9,9,1 (active),1 (active),1 (active),1 (active),1 (active),1 (active),1 (active),1 (active),1 (active),1 (active),1 (active),1 (active),1 (active),1 (active),1 (active)
